Source: PubChem (Broad Institute)
Mtb BioA inh – BioA (M. tuberculosis) enzyme inhibition; purified M. tuberculosis BioA enzyme, plate reader; inhibition, % at 9.99 µM; 360,000 tested, 0.096% active; in the data active = inhibition above about 40%; inconclusive = no clear call, values can overlap the other calls
TcdB inh – TcdB glycohydrolase inhibition | inhibition, % at 9.99 µM | TcdB glycohydrolase enzymatic assay, plate reader | AID 652162 | 350,000 tested, 0.24% active; in the data active = inhibition above about 10%
Y pestis TopoI – Y. pestis Topo-I inhibition via cleavage products. Y. pestis Topo-I cleavage product accumulation, plate reader. activity, % at 10 µM. 360,000 tested, 0.064% active. AID 504884; in the data active = activity above about 50%, passing the limit was not always enough; inconclusive = no clear call, values can overlap the other calls
FadD28 binding – M. tuberculosis FadD28 bisubstrate binding inhibition | FadD28 bisubstrate probe binding, fluorescence polarization | inhibition, % at 12.5 µM | 360,000 tested, 0.22% active | AID 588549; in the data active = inhibition above about 8.5%, passing the limit was not always enough; inconclusive = no clear call, values can overlap the other calls
Numbers without * were called inactive; ? = inconclusive; nt = no result given; ! = repeats disagree. Sampled rows, rich in hits. Any-hit rate of the full collection: about 0.47%.

SMILES | Mtb BioA inh | TcdB inh | Y pestis TopoI | FadD28 binding
CCOC(=O)N1CCC(Nc2ncnc3c2cnn3-c2ccc(C)cc2C)CC1 | 1.2 | 1.1 | 12.0 | -0.9
CCN(CC)c1ccc2nc3ccc(N)cc3[n+](-c3ccccc3)c2c1 | 22.2 | 4.6 | 534.2* | 48.2*
CCCNC(=O)Nc1ccc2c(c1)C(=O)N(C)[C@@H]1CC[C@H](CC(=O)NC3CCC3)O[C@H]1CO2 | -0.7 | 18.7* | nt | nt
CCC(=O)c1cn(CC(=O)Nc2cccc(C)c2C)c2ccccc12 | 0.6 | 14.1* | 3.2 | 0.0
Oc1cccc(/C=N/N(Cc2ccccc2)c2ccccc2)c1 | nt | 0.1 | -23.2 | -0.6
O=C(O)c1ccccc1NS(=O)(=O)c1ccc(N/N=C/c2cccc(O)c2O)c([N+](=O)[O-])c1 | 0.9 | -1.6 | -22.1 | 1.7
Cc1cc2c(cc1S(=O)(=O)N(C)c1ccccc1)NC(=O)CO2 | 5.9 | 20.8* | 11.1 | -2.6
CCOc1ccc(/C(C)=N/NC(=O)c2nnn(-c3nonc3N)c2-c2cccs2)cc1 | -0.5 | 1.1 | 2.8 | -2.5
COc1ccccc1OCCOc1ccc(/C=C2/C(=N)N3OC(C)=CC3=NC2=O)cc1OC | -2.2 | nt | -0.1 | -3.8
Oc1ccc(/C=N/N(Cc2ccccc2)c2ccccc2)c(O)c1O | nt | -3.9 | -17.6 | 15.6*
CCCNC(=O)C1CC(=O)N(c2ccc(OCC)cc2)C1 (configuration not stated) | -1.2 | 11.1* | 10.7 | -0.4
COc1ccc(C(c2sc3nc(C)nn3c2O)N2CCC(C(N)=O)CC2)cc1OC (configuration not stated) | 2.3 | 1.1 | 1.6 | -3.4
CCOc1ccc(C=NNc2ccc(S(=O)(=O)Nc3ccccc3C(=O)O)cc2[N+](=O)[O-])cc1OC | nt | nt | 5.4 | ?
CCOC(=O)N1CCN(C(=O)COc2cc(=O)n(C)c3ccccc23)CC1 | -1.3 | nt | 2.0 | 0.5
CCNC(=O)C[C@@H]1CC[C@H]2[C@H](COc3ccc(NC(=O)Nc4cccc(F)c4)cc3C(=O)N2C)O1 | 8.2 | -0.5 | nt | nt
COc1ccccc1OCC(=O)Nc1ccc2c(c1)OCO2 | 0.4 | 1.3 | 8.4 | -0.7
COC1=CC(=O)C(C2CC(=O)c3c(O)cc(O)cc3O2)=CC1=O (configuration not stated) | nt | -13.7 | -4.4 | -1.1
CCCCC/C=C/C1=CC(=O)C[C@H](c2ccc3c(c2)OCO3)C1 | 2.4 | -0.6 | 62.8* | -2.3
CCCSc1nc2c([nH]1)c(=O)n(C)c(=S)n2C | nt | 10.4* | -5.6 | -3.7
CC(=O)Nc1ccc(C=NNc2ccc(S(=O)(=O)Nc3ccccc3C(=O)O)cc2[N+](=O)[O-])cc1 | 7.5 | 1.5 | -2.9 | 27.5*
CC1CC(C)CN(S(=O)(=O)c2cc3c4c(c2)CCC(=O)N4CCC3)C1 (configuration not stated) | -0.7 | 0.7 | 0.5 | 0.3
CCNC(=O)C1CCCN(C(=O)c2cccc(Cl)c2)CC1 (configuration not stated) | 1.4 | 0.2 | -1.0 | -0.3
O=C(O)c1cc(-c2ccccc2Cl)n(-c2ccc(F)cc2)n1 | 1.7 | 1.7 | 1.8 | -3.7
CCOC(=O)CSc1nc(N)c(C#N)c(-c2ccc(OCC)cc2)c1C#N | -0.9 | nt | 13.8 | -0.7
CCCCN1CC(COCc2ccccc2)Oc2cccc(F)c2S1(=O)=O (configuration not stated) | 0.0 | 2.4 | 58.9* | -2.1
SMILES | Mtb BioA inh | TcdB inh | Y pestis TopoI | FadD28 binding
CC1=C/C(=C(/c2cc(C)c(O)c(Br)c2)c2ccccc2S(=O)(=O)O)C=C(Br)C1=O | nt | 4.3 | 60.4* | 2.4
CC(C)(C)OC(=O)NCc1ccc(NC(=O)c2nc[nH]c2C(=O)NCCCCNC(=O)c2[nH]cnc2C(=O)Nc2ccc(CNC(=O)OC(C)(C)C)cc2)cc1 | -2.1 | nt | -4.4 | -1.8
CCc1ccc(NC(=O)c2cc(C)on2)cc1 | 2.1 | 10.6* | 2.5 | 0.9
COc1ccc(CCNc2ncnc3cc(OC)c(OC)cc23)cc1OC | nt | 0.5 | -1.0 | -0.8
FC(F)(F)c1cccc(N2CCN(C(=S)NCC3CCCO3)CC2)c1 (configuration not stated) | nt | 0.9 | 7.3 | -4.0
COc1ccccc1-c1cn(CC[C@@H]2CC[C@@H](NC(=O)c3cnccn3)[C@@H](CO)O2)nn1 | 2.4 | -1.3 | nt | nt
COc1cccc(C=O)c1OCCN1C(=O)c2ccccc2C1=O | 65.2* | -4.8 | 0.8 | -0.8
Cn1c(SCC(=O)c2cc3ccccc3o2)nnc1-c1ccccc1 | 1.8 | 11.1* | 8.6 | -0.6
CN(CCO)c1ccc(C=NNc2ccc([N+](=O)[O-])cc2S(=O)(=O)Nc2ccccc2C(=O)O)cc1 | 12.2 | -0.3 | 1.9 | 31.8*
COc1cc(-c2nc(=S)[nH][nH]2)cc(OC)c1OC | nt | 30.2* | -3.2 | 0.3
Cc1ccc(NC(=O)OC(C)N2CCCCC2)cc1NC(=O)OC(C)N1CCCCC1 (configuration not stated) | -1.8 | 11.3* | 0.4 | -1.5
CCOC(=O)c1ccc(N2C(=O)c3n[nH]c(C)c3C2c2ccc(OC)cc2)cc1 (configuration not stated) | 18.1 | nt | 10.0 | -8.0
Cc1ccc(C(=O)O)cc1-c1ccc(/C=C2\SC(=O)N(CC(=O)Nc3ccccc3)C2=O)o1 | -3.8 | -0.6 | -4.1 | 17.5*
O=Cc1ccccc1OS(=O)(=O)c1ccccc1 | nt | nt | -5.5 | -3.3
CC(C)CSC1=NSC2=NC(=O)/C(=C\c3coc4ccccc4c3=O)C(=N)N12 | nt | nt | 1.2 | 14.4*
Cc1ccc(/C=C2\SC(=S)N(Cc3ccccc3)C2=O)o1 | -3.0 | nt | 2.9 | -0.9
O=C(CC1CC1)Nc1ccc2c(c1)[C@@H]1C[C@H](CC(=O)NC3CCCCC3)O[C@@H](CO)[C@@H]1O2 | -1.6 | 0.4 | nt | nt
O=C1NC(Cc2ccc(O)cc2)c2nc3ccc(Br)cc3c(=O)n2-c2cc3ccccc3cc21 (configuration not stated) | 0.5 | 1.8 | 43.4 | -1.8
Cc1cccc(NC(=O)CN2C(=O)S/C(=C\c3cc(C)n(C)c3C)C2=O)c1 | 7.6 | 0.4 | -4.3 | 33.6*
O=C(COC(=O)C1CCN(c2ccc(C(F)(F)F)cn2)CC1)c1ccc(Cl)cc1 | nt | -0.3 | 29.9 | -4.0
COc1cccc(C(=O)Nc2cc(C)on2)c1OC | -1.8 | 1.0 | 6.2 | 0.2
O=c1[nH]c2ccccc2n1C1CCN(C(c2ccccc2OC(F)(F)F)c2nnnn2Cc2ccccc2)CC1 (configuration not stated) | -0.8 | 0.9 | nt | -4.7
CS(=O)(=O)Nc1ccc(C(=O)Nc2ccccc2Sc2ccccc2)cc1 | 1.4 | nt | 6.9 | -6.4
Cc1ccc(NC(=O)c2cc(C)on2)cc1 | nt | nt | -2.4 | 1.3
CCCn1c(N2CCC(Cc3ccccc3)CC2)nc2c1c(=O)[nH]c(=O)n2C | 2.8 | nt | 51.6* | -1.3
SMILES | Mtb BioA inh | TcdB inh | Y pestis TopoI | FadD28 binding
CCOc1ccc(-n2c(N)c(C(=O)N3CCN(C)CC3)sc2=S)cc1 | nt | 0.1 | -4.4 | -2.9
CC12CCC3C(=CCc4cc(O)ccc43)C1CC(=NO)C2O (configuration not stated) | nt | 13.0* | 0.7 | -6.0
COc1cc(C=NNc2ccc(S(=O)(=O)Nc3ccccc3C(=O)O)cc2[N+](=O)[O-])ccc1O | 9.7 | -0.4 | -12.3 | 49.7*
CC1=C(C#N)c2nc(N)c(C#N)c(C)c2/C1=C\c1ccc(OCC(=O)O)c(Cl)c1 | nt | -1.5 | 2.7 | 14.2*
COc1ccc(NC(c2ccccc2)c2ccncc2)cc1 (configuration not stated) | 0.4 | 15.8* | -3.4 | -3.3
CCc1nc2ccc(C(=O)NCCCn3ccnc3)cn2c1N(C)Cc1cc2ccccc2s1 | -0.2 | -0.2 | 4.7 | 9.2*
O=C(CSc1nnc(-c2ccncc2)n1Cc1ccco1)Nc1nc(-c2ccccc2)cs1 | -0.2 | nt | 25.5 | -2.4
